DUX4 txn inh = inhibitors of DUX4-driven ZSCAN4 reporter expression, primary screen, 293T cells, Gaussia and Italica luciferase | activity change, negative = inhibition, % (test concentration not listed) | 37,000 compounds, 0.8% hits | 293T-iDUX4 ZSCAN4-Gaussia luciferase reporter, 24 h; stronger effect = lower value | AID 1224904, 2016;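 active = mean inhibition of at least 10% in the main channel, exceeding the control channel by a set limit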;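 note: 0% = median of neutral control wells and -100% = median of positive control wells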
Starred values were filed as active, the others as inactive; ! = not active in a repeat. This excerpt belongs to a sample that is enriched for hits.

SMILES	DUX4 txn inh
C[C@H](CO)N1C[C@H](C)[C@@H](CN(C)Cc2cccc(C(F)(F)F)c2)OCc2ccccc2-c2c(n(C)c3ccccc23)C1=O	-54*
OC[C@@H]1[C@H](c2ccc(C#Cc3ccccc3F)cc2)[C@@H]2CN(Cc3cncnc3)CCCCN12	-5
COc1ccc(NC(=O)N2C[C@@H]3N[C@H](C2)C3c2ccc(-c3ccncc3)cc2)cc1 (some centres undefined)	8
O=C(Nc1ccccc1F)N1CCCCN2[C@@H](CO)[C@H](c3ccc(C#Cc4cccnc4)cc3)[C@@H]2C1	5
COc1ccc2c3c([nH]c2c1)[C@H](CO)N(Cc1ccc(F)cc1)CC31CN(C(C)=O)C1	-3
CN1C(=O)c2cc(NC(=O)c3cscn3)ccc2OC[C@@H]2O[C@@H](CC(=O)NCC3CC3)CC[C@H]21	0
OC[C@H]1Nc2ccc(-c3cccc(F)c3)cc2[C@H]2[C@@H]1CCN2Cc1ccncc1	-20*
O=C(Nc1cccc(Cl)c1)N1C[C@@H]2[C@H](c3ccccc31)[C@@H](CO)N2Cc1cccnc1	3
COCC(=O)Nc1ccc2c(c1)C(=O)N(C)C[C@@H](OC)[C@@H](C)CN(Cc1cncnc1)[C@H](C)CO2	0
COCC(=O)Nc1ccc2c(c1)[C@@H]1C[C@H](CC(=O)N[C@@H](C)c3ccccc3)O[C@H](CO)[C@@H]1O2	0
C[C@@H]1CN([C@H](C)CO)C(=O)c2cc(C#C[C@@H](C)O)cnc2O[C@@H]1CN(C)C(=O)CN1CCOCC1	1
O=C(C1CC1)N1CC2(C1)[C@@H](c1ccccc1)[C@@H](CO)N2Cc1ccccc1F	-2
Cc1ccccc1S(=O)(=O)N1CCCCN2[C@H](C1)[C@H](c1ccc(-c3cccc(F)c3)cc1)[C@@H]2CO	-19*
COc1cccc(C(=O)Nc2ccc3c(c2)C(=O)N(C)[C@H]2CC[C@H](CC(=O)NCc4ccccc4F)O[C@@H]2CO3)c1	-1
CN(C)C(=O)c1cccc(-c2ccc(C3[C@@H]4CN(S(=O)(=O)c5cccc(Cl)c5)C[C@H]3N4)cc2)c1 (some centres undefined)	-28*
COCC(=O)N1[C@H](CO)[C@H](c2ccccc2-c2ccccc2F)[C@@H]1C#N	10
C[C@H](CO)N1C[C@H](C)[C@H](CN(C)Cc2ccccc2C(F)(F)F)OCc2ccccc2-c2c(n(C)c3ccccc23)C1=O	-59*
COc1cccc(C#Cc2ccc3c(c2)[C@H]2[C@H](CCN2C(=O)c2ccc(F)cc2)[C@H](CO)N3)c1	-9
Cc1ccccc1S(=O)(=O)N1CCCCN2[C@H](C1)[C@@H](c1ccc(-c3cccnc3)cc1)[C@@H]2CO	-5
COCC#Cc1ccc2c(c1)O[C@H](CN(C)S(=O)(=O)c1ccc(OC)cc1)[C@H](C)CN([C@@H](C)CO)S2(=O)=O	-1
COC(=O)C[C@H]1CC[C@@H]2[C@H](COC[C@H](O)CN2CCC(F)(F)F)O1	4
COCC#Cc1ccc([C@H]2[C@H]3CN(Cc4cccnc4)CCCCN3[C@H]2CO)cc1	29
CN(C)CC(=O)N1[C@H](C#N)[C@@H](c2ccc(C#CC3CCCC3)cc2)[C@@H]1CO	-3
O=C(c1ccc(F)cc1)N1C[C@@H]2N[C@H](C1)C2c1ccc(-c2cccnc2)cc1 (some centres undefined)	-8
Cc1ccccc1-c1ccc(C2[C@@H]3CN(Cc4ccc5c(c4)OCO5)C[C@H]2N3)cc1 (some centres undefined)	-37*!
SMILES	DUX4 txn inh
COCC#Cc1ccc([C@@H]2[C@H](CO)N3CCCCN(S(=O)(=O)c4ccc(OC)cc4)C[C@@H]23)cc1	6
CC(C)CC#Cc1ccc([C@@H]2[C@H]3CN(S(=O)(=O)c4ccc(F)cc4)CCCCN3[C@H]2CO)cc1	-22*
O=C(C[C@@H]1C[C@@H]2c3cc(NC(=O)NC4CCCC4)ccc3O[C@@H]2[C@H](CO)O1)NCC1CC1	-1
COc1ccc(NC(=O)N2CCCCN3[C@H](C2)[C@H](c2ccc(C#Cc4ccccn4)cc2)[C@@H]3CO)cc1	42
Cc1cccc(-c2ccc(C3[C@@H]4CN(Cc5cccc(F)c5)C[C@H]3N4)cc2)c1 (some centres undefined)	-55*!
C[C@@H]1CN([C@@H](C)CO)C(=O)c2c(c3ccccc3n2C)-c2ccccc2CO[C@@H]1CN(C)C(=O)c1ccncc1	1
COc1ccc2c3c(n(C)c2c1)[C@H](CO)NCC31CN(Cc2ccc(Cl)cc2)C1	-48*
O=S(=O)(N[C@H]1CC[C@H](CCn2cc(-c3cccnc3)nn2)O[C@@H]1CO)c1ccc(Cl)cc1	-1
COc1ccc(S(=O)(=O)N2[C@@H]3CNC[C@H]2C3c2ccc(-c3ccccc3F)cc2)cc1 (some centres undefined)	4
C[C@H](CO)N1C[C@H](C)[C@H](CN(C)C(=O)Nc2ccc(F)cc2)OCc2cnnn2CCCC1=O	-4
CCNC(=O)[C@H]1[C@H](CO)[C@H]2Cn3c(ccc(/C=C/c4ccccc4)c3=O)[C@H]2N1C(=O)C1CC1	0
C[C@@H]1CN([C@H](C)CO)C(=O)c2ccccc2-c2ccccc2CO[C@@H]1CN(C)C(=O)Nc1ccc(F)cc1	10
CCCC(=O)N1CC2(C1)CN(Cc1ccc(Cl)cc1)[C@H](CO)c1[nH]c3cc(OC)ccc3c12	-80*
Cc1ccccc1S(=O)(=O)N1CCCCN2[C@H](CO)[C@@H](c3ccc(-c4cccnc4)cc3)[C@H]2C1	-5
CS(=O)(=O)N1CCCCN2[C@H](CO)[C@H](c3ccc(-c4cccc(C#N)c4)cc3)[C@@H]2C1	14
CO[C@@H]1CC[C@@H]2CCOc3ccc(C#N)cc3C(=O)N(C)[C@H](C)C(=O)N(C)C[C@H]1O2	-1
C/C=C/c1ccc([C@@H]2[C@H](CO)N3CCCCN(C(=O)Nc4ccc(OC)cc4)C[C@@H]23)cc1	18
Fc1ccccc1-c1ccc(C2[C@@H]3CN(Cc4ccccc4)C[C@H]2N3)cc1 (some centres undefined)	-24*!
C[C@@H]1CN([C@H](C)CO)C(=O)CCCn2nncc2CO[C@@H]1CN(C)C(=O)Nc1ccnc(N2CCOCC2)c1	2
COc1ccc(NC(=O)N(C)C[C@@H]2Oc3ccc(NC(=O)CCN4CCOCC4)cc3C(=O)N([C@H](C)CO)C[C@@H]2C)cc1	1
CCCN1C[C@@H](C)[C@@H](OC)CN(C)C(=O)c2cc(NC(=O)c3cccc(OC)c3)ccc2OC[C@@H]1C	-3
O=C([C@H]1[C@H](CO)[C@H]2Cn3c(ccc(-c4ccncc4)c3=O)[C@H]2N1Cc1cocn1)N1CCCCC1	0
C[C@@H]1CN([C@@H](C)CO)C(=O)c2c(c3ccccc3n2C)-c2ccccc2CO[C@@H]1CN(C)Cc1ccc(Cl)c(Cl)c1	12
CCCNC(=O)N1CC2(CN(S(C)(=O)=O)C2)c2c(n(C)c3cc(OC)ccc23)[C@@H]1CO	14
OC[C@@H]1[C@@H](c2ccc(C#Cc3ccccc3F)cc2)[C@H]2CN(Cc3cncnc3)CCCCN12	0
O=C(O)C[C@@H]1C=C[C@@H](NC(=O)Nc2cc(F)ccc2F)[C@@H](CO)O1	3
C[C@H]1CN([C@@H](C)CO)C(=O)c2c(c3ccccc3n2C)-c2ccccc2CO[C@@H]1CN(C)Cc1ccncc1	5
C[C@H](O)C#Cc1ccc([C@@H]2[C@H]3CN(C(=O)c4ccc5c(c4)OCO5)CCCCN3[C@H]2CO)cc1	23
